Results on 22 compounds are retold here after PubChem BioAssay (NCATS).

The structures appear in SMILES notation. Results filed as inconclusive are left out. Values without a mark were called inactive. Calls of active or inactive are those of the source. Calls come from the whole dose curve; as a rule, active = well fitted curve in the direction sought with a large enough effect; inconclusive = small, poorly fitted or top-dose-only effect, or another doubt; inactive = no such curve, though single readings can be large; an effect the other way counts as inactive or inconclusive.

Test [1] is described as follows: Quantitative highthroughput screen to assess conditional lethalithy of NOMO1 cells grown in RPMI1640 with untreated serum (RPMI+s) (AID 1963876).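 For viability: 100% = DMSO wells and 0% = empty wells without cells.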 Note: nearly all actives have a fitted effect of over 35% in size. The essentials: (§1)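 Each medium arm—HPLM with 10% dialyzed FBS, or RPMI1640 with 5 mM glucose and 10% untreated or dialyzed FBS—was screened against an 11-point, 3-fold compound titration for 48 h at 37 °C, with CellTiter-Glo luminescence as endpoint.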

A short description of test [2]: Quantitative highthroughput screen to assess conditional lethalithy of NOMO1 cells grown in Human Plasma-Like Medium with dialyzed fetal bovine serum (HPLM+ds) (AID 1963878).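 For viability: 100% = DMSO wells and 0% = empty wells on each plate.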 Note: nearly all actives have a fitted effect of over 35% in size. Put shortly:
as §1

A short description of test [3]: Quantitative highthroughput screen to assess conditional lethalithy of P12 Ichikawa cells grown in Human Plasma-Like Medium with dialyzed fetal bovine serum (HPLM+ds) (AID 1963879). For viability: series mostly up to about 46 µM. Note: nearly all actives have a fitted effect of over 35% in size. To be noted: Potency: viability. Put shortly: as §1
The nature of test [4]: Quantitative highthroughput screen to assess conditional lethalithy of P12 Ichikawa cells grown in RPMI1640 with untreated serum (RPMI+s) (AID 1963881).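 For viability: series mostly up to about 46 µM; 100% = DMSO wells and 0% = empty wells without cells.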 Note: nearly all actives have a fitted effect of over 35% in size. The note with it: Potency: viability. The essentials:
as §1

Test [5] is described as follows: Quantitative highthroughput screen to assess conditional lethalithy of SEM cells grown in Human Plasma-Like Medium with dialyzed fetal bovine serum (HPLM+ds) (AID 1963882). For viability: series mostly up to about 46 µM. Note: nearly all actives have a fitted effect of over 35% in size. Put shortly:
as §1

The nature of test [6]: Quantitative highthroughput screen to assess conditional lethalithy of SEM cells grown in RPMI1640 with unreated serum (RPMI+s) (AID 1963883).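 For viability: 100% = DMSO wells and 0% = empty wells without cells.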 Note: nearly all actives have a fitted effect of over 35% in size. The essentials: as §1
Test [7] is described as follows: Quantitative highthroughput screen to assess conditional lethalithy of P12 Ichikawa cells grown in RPMI1640 with dialyzed fetal bovine serum (RPMI+ds) (AID 1963880).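 For viability: 100% = DMSO wells and 0% = empty wells on each plate.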 Note: nearly all actives have a fitted effect of over 35% in size. The note with it: Potency: P12-Ichikawa viability. The essentials: as §1
Test [8] is described as follows: Quantitative highthroughput screen to assess conditional lethalithy of SEM cells grown in RPMI1640 with dialyzed fetal bovine serum (RPMI+ds) (AID 1963884).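 For viability: series mostly up to about 46 µM; 100% = DMSO control wells and 0% = empty wells without cells.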 Note: nearly all actives have a fitted effect of over 35% in size. Put shortly:
as §1

A short description of test [9]: Cellular viability qHTS for adrenocortical cancer (ACC) cell line NCI-H295R (AID 1963990). Note: nearly all actives have a fitted effect of over 60% in size. The essentials: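 Adrenocortical carcinoma cells, suspended at 300 000 cells/mL in serum-free DMEM plus ITS, rested overnight before pin transfer of compound. After two days' incubation, ATP-dependent luminescence was recorded and curve-fitted.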
(In general: qHTS replaces the single test concentration by a dilution series.)

The nature of test [10]: Cellular viability qHTS for adrenocortical cancer (ACC) cell line SW-13 (AID 1963989).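 For activity (max response): cells grown in serum-free medium with ITS supplement; % is set by controls: 0 for no effect and ±100 for the full control effect.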 Note: nearly all actives have a fitted effect of over 65% in size. To be noted: SW-13 ACC cells viability, CellTiter-Glo, 48 h; activity (max response): hits give low values. Put shortly: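 IC50 and maximal-response values come from four-parameter logistic fits of titration data. SW-13 cells in serum-free medium received compounds (up to 46 uM final) for 48 h before CellTiter-Glo luminescence.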

Test [11] in a line: Quantitative highthroughput screen to assess conditional lethalithy of NOMO1 cells grown in RPMI1640 with dialyzed fetal bovine serum (RPMI+ds) (AID 1963877).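 For viability: series mostly up to about 46 µM; 100% = DMSO control wells and 0% = empty wells.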 Note: nearly all actives have a fitted effect of over 30% in size. The essentials: as §1
Potency is the fitted concentration of half-maximal effect.

As to `O=C(O)C1=NC(C(=O)O)CC(C=CN2c3cc(O)c(OC4OC(CO)C(O)C(O)C4O)cc3CC2C(=O)O)=C1` (stereo not given), the Potency entry in test [1], in [2], in test [3], in [4], in test [5] and in test [6] was “inactive” each time.

Consider `COc1nc(-c2ccc3c(c2)OCO3)n(-c2ccc(NC(=O)CSc3ccccc3)cc2)n1`, for which the figures for the Potency in test [1] and in test [2] were 23.5 µM (active) and 20.9 µM (active), respectively. Also, the Potency result in test [3], in test [7], in test [4], in test [5], in test [6] and in [8] was “inactive” throughout. The Potency entry in test [9] was “inactive”.

`CC1(O)CC(c2nc(-c3ccc4ccc(-c5ccccc5)nc4c3)c3c(N)nccn23)C1` (stereo not given): the Potency is 3.72 µM (active) in test [1]; 2.35 µM (active) in test [2]; 7.43 µM (active) in [3]; 5.9 µM (active) in test [7]; 4.69 µM (active) in [4]; 2.35 µM (active) in test [5]. Further, in test [6], the Potency was 1.18 µM (active). Moreover, the activity (max response) in [10] was -21%.

For `Cc1cccc(-c2[nH]ncc2-c2ccc3ncccc3n2)n1`, the Potency result in [1] and in test [9] was “inactive” each time. Also, the Potency in test [11] was 18.7 µM (active). In addition, the activity (max response) in test [10] was 4.45%.

For `CC(N[C@H]1CCCC[C@H]1NC(=O)c1ccc(Cl)cc1)c1cccc2ccccc12` (stereo not given in full), the Potency in test [1] is 8.33 µM (active); in test [2] it was 5.26 µM (active); in test [9], 7.08 µM (active). Also, the Potency entry in [5], in test [6] and in test [8] was “inactive” throughout.

Turning to `Nc1ncnc2c1ncn2[C@@H]1O[C@H](CO)C[C@@H]1O`, the Potency result in test [1], in [2], in [3], in test [7] and in test [4] was “inactive” throughout.

For `O=C(CCCN1CCC(O)(c2ccc(Cl)cc2)CC1)c1ccc(F)cc1`, the Potency result in test [1], in test [2], in test [3], in test [7], in [4] and in test [5] was “inactive” in each case. Further, the Potency result in test [6] and in test [8] was “inactive” throughout.

`c1ccc(-c2nn3c(c2-c2ccnc4cc(OCCN5CCOCC5)ccc24)CCC3)nc1`: the Potency result in test [1], in test [3], in test [7], in test [4], in test [6] and in test [9] was “inactive” each time. For the same compound, in test [2], the Potency is 18.7 µM (active).

Regarding `O=C1NC(=O)[C@@H](c2cn3c4c(cccc24)CCC3)[C@H]1c1c[nH]c2ccccc12`, the Potency is 1.87 µM (active) in [1] and 1.48 µM (active) in [3].

As for `CN1[C@H]2CC[C@H]1CC(OC(=O)c1c[nH]c3ccccc13)C2` (stereo not given in full), the Potency entry in test [1], in test [2], in test [3], in test [4], in test [5] and in test [6] was “inactive” in each case. Moreover, the Potency entry in [8] was “inactive”.

`Cn1c2cc(S(C)=O)sc2c2cnn(Cc3cccc(N)c3)c(=O)c21` (stereo not given): the Potency entry in test [1], in test [2] and in test [9] was “inactive” throughout.

Consider `COc1cccc(-c2ccc(NC(=O)C3=C(C(=O)O)CCC3)c(F)c2)c1`, for which the Potency entry in test [1], in [2] and in test [5] was “inactive” each time. In addition, the Potency in [3] is 16.6 µM (active).

For `Cc1ccccc1C(C(=O)NC1CCCC1)N(C(=O)Cn1cnc2ccccc21)c1cccc(F)c1` (stereo not given), the Potency result in [1], in test [2], in test [3], in test [7], in test [4] and in test [5] was “inactive” throughout.

Consider `O=C(O)c1ccc(O)c2ncc(N3CCOCC3)cc12`, for which the Potency entry in test [1], in [11] and in test [9] was “inactive” throughout. For the same compound, in [8], the Potency was 18.7 µM (active). The activity (max response) in [10] was -5.09%.

For the compound `O=C(O)c1c(Cl)c(Cl)c(Cl)c(Cl)c1-c1c2cc(I)c(=O)c(I)c-2oc2c(I)c(O)c(I)cc12`, the Potency is 16.6 µM (active) in test [1], 8.33 µM (active) in test [3], 12.6 µM (active) in [10] and 14.1 µM (active) in test [9]. Also, the Potency entry in [2] was “inactive”.

Consider `Clc1ccc(COC(Cn2ccnc2)c2ccc(Cl)cc2Cl)cc1` (stereo not given), for which the Potency entry in [1], in [2], in [3], in test [5] and in test [8] was “inactive” throughout. Further, the Potency in test [7] is 5.9 µM (active).

Take `CC[C@]1(O)C[C@H]2CN(CCC3=c4ccccc4=N[C]3[C@@](C(=O)OC)(c3cc4c(cc3OC)N(C)[C@H]3[C@@](O)(C(N)=O)[C@H](O)[C@]5(CC)C=CCN6CC[C@]43[C@@H]65)C2)C1`: the Potency in test [1] was 0.0935 µM (active); in test [2], 0.0148 µM (active); in test [3] it was 0.0833 µM (active); in test [7] it was 0.132 µM (active); in test [4], 0.0662 µM (active); in [5], 0.118 µM (active). Also, the Potency in test [6] is 0.059 µM (active); in [8], 0.118 µM (active).

With `O=C1NC(=O)C(=Cc2ccc3nccc(-c4ccncc4)c3c2)S1`, the Potency is 2.64 µM (active) in [1]; 0.662 µM (active) in test [2]; 7.43 µM (active) in test [3]; 1.87 µM (active) in test [7]; 1.87 µM (active) in [4]; 0.935 µM (active) in test [6].

Consider `O=C1Nc2ccc(I)cc2C1=Cc1cc(Br)c(O)c(Br)c1`, for which the Potency entry in test [1], in test [2], in [3], in [4] and in test [5] was “inactive” in each case. Further, the Potency in test [6] was 16.6 µM (active); in test [8] it was 18.7 µM (active).

On to `CCCCN(CCCC)CC(O)c1cc(Cl)cc2c1-c1ccc(Cl)cc1C2=Cc1ccc(Cl)cc1` (stereo not given), for which the Potency result in test [1], in test [2], in [3], in test [7], in test [4] and in test [5] was “inactive” each time. The Potency entry in [6] and in test [8] was “inactive” each time.

Turning to `OC[C@H]1O[C@@H](O[C@H]2[C@@H](O)[C@@](O)(CO)O[C@@H]2CO)[C@H](O)[C@@H](O)[C@@H]1O`, the Potency result in test [1], in test [11], in [6] and in [8] was “inactive” throughout.

As for `COc1ccc(C(C)=O)c(O)c1`, the Potency in [1] was 2.64 µM (active); in [2], 0.935 µM (active); in test [4] it was 8.33 µM (active). In addition, the Potency result in test [5], in test [6] and in test [8] was “inactive” each time.
